# This excerpt belongs to a sample that is enriched for hits.
# Chlamy TAG: algal TAG accumulation induction; 44,000 tested, 0.84% active; Chlamydomonas reinhardtii TAG, Nile Red fluorescence, 72 h; calls only at 10 µM (by protocol); call rule not given here;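 note: hits raise Nile Red signal meaning more stored TAG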
# * = called active by the depositor; i = inactive; + = active, no number.
SMILES,Chlamy TAG
CN1CC=C(CNc2cccc3c2CCCC3)CC1,+
Cc1ccc(OCCCn2ccnc2)c([N+](=O)[O-])c1,i
CC1CCCN(CCCOc2ccc([N+](=O)[O-])cc2)C1 (stereo not given),i
Cc1cc(=O)[nH]c(NCc2ccccc2)n1,i
CCC(C)N1CCN(CC2CC3C=CC2C3)CC1 (stereo not given),i
CC1CN(CC(O)COc2ccc(Cl)cc2Cl)CC(C)O1 (stereo not given),i
Nc1nc(SCC(=O)NCc2ccccc2)nc2sc3c(c12)CCCC3,i
Cc1cccc(NS(=O)(=O)c2cccc(C(=O)Nc3ccc([N+](=O)[O-])cc3)c2)c1,i
COc1cc(CN2CCN(c3ccc([N+](=O)[O-])cc3)CC2)cc(Br)c1O,i
Cc1cc(C(C)(C)C)ccc1OCCN1CCN(C)CC1,+
C/C=C(\C)CN1CCN(c2ccc(C)cc2)CC1,+
Cc1cc2c(cc1C)NC(CC(=O)Nc1ccccc1OC(F)F)C(=O)N2 (stereo not given),i
C1CCCN(C2CCN(C3CC4CCC3C4)CC2)CC1 (stereo not given),i
O=[N+]([O-])c1ccc(N2CCCCCC2)nc1,i
O=C(NCC1(c2ccccc2)CCOCC1)c1ccccc1F,i
Cc1ccc(C(=O)c2ccc(N3CCN(C)CC3)c(F)c2)cc1C,+
COc1ccc(-c2csc(/C(C#N)=C/c3ccc(O)c(O)c3)n2)cc1OC,i
O=C(NC1CCN(Cc2ccccc2)CC1)c1ccc(Cl)cc1Cl,+
O=[N+]([O-])c1ccc(CN2CCN(c3ccccc3)CC2)o1,i
Cc1ccc(OCCCCN2CCOCC2)c(C)c1,i
O=C(CCN1CCOCC1)NC12CC3CC(CC(C3)C1)C2,i
Cc1ccc([N+](=O)[O-])c2c3c([nH]c12)C(=O)CCC3,i
Cc1ccc(NC(=O)c2cc(NC(=O)CCC(=O)O)ccc2Cl)cc1Cl,i
O=C1CC(N2CCC(C(O)(c3ccccc3)c3ccccc3)CC2)C(=O)N1c1ccc(F)cc1 (stereo not given),+
COc1ccc(C2C(C#N)=C(N)OC3=C2C(=O)CC(c2ccccc2)C3)cc1C (stereo not given),i
SMILES,Chlamy TAG
Clc1ccc(Cn2cnc3ccccc32)cc1Cl,i
COc1ccc(/C=C(\C#N)c2ccc([N+](=O)[O-])cc2)c(OC)c1,i
CN(C)c1ccc(-c2nn(-c3ccccc3)c(N)c2C#N)cc1,i
COc1cc(C)c(S(=O)(=O)NCCN2CCOCC2)cc1C,i
O=[N+]([O-])c1ccccc1S(=O)(=O)N1CCN(Cc2ccccn2)CC1,i
CCCNC(=O)C1CC(=O)N(c2ccc(Cl)cc2)C1 (stereo not given),i
O=[N+]([O-])c1ccccc1CN1CCC(N2CCCCC2)CC1,i
COc1ccc(CNCc2ccc(C)cc2C)c(OC)c1,i
O=S(=O)(c1ccc(F)cc1)c1ccc(F)cc1,i

# Bioassay records: PubChem BioAssay, DiRusso Lab, Biochemistry Department, University of Nebraska
